# About 8,200 (3.7%) of roughly 220,000 compounds were called active. For the sample, actives were picked, then their nearest neighbours and some compounds at random. Values without a mark were called inactive.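 How the source made its calls: active means compounds that reduced the stress-induced luciferase reporter signal by more than about 70% of percent inhibition (limit read from the data); inactive means the rest.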
# Assay: inhibitors of CHOP promoter induction, primary screen, cell-based, unfolded protein response, luciferase reporter (AID 2732);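 further: 0% = tunicamycin plus vehicle and 100% = wells without tunicamycin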
# Conditions: CHO-K1 CHOP-promoter luciferase, tunicamycin-induced, 15-18 h; at 10 µM; active compounds read high
row,SMILES,inhibition
1,Cc1cc(C(=O)NCCc2ccc(Cl)cc2)n(-c2ccccc2)n1,16.9%
2,Cc1ccc(O)c(NC(=O)COc2cc(C)ccc2C)c1,5.05%
3,O=c1[nH]c(CSc2ccccc2)nc2c1oc1ccccc12,-3.37%
4,Cc1cc(C)cc(OCc2nnc(SCC(=O)Nc3ccccc3)o2)c1,91.5% (active)
5,CC(=O)N1N=C(c2ccncc2)OC1(Cc1ccccc1)Cc1ccccc1,-11.2%
6,CN(c1ccc2nc3ccccc3c(=O)n2n1)C1CCCCC1,84.1% (active)
7,O=C(NCc1cc(C(F)(F)F)cc(C(F)(F)F)c1)C1CC(c2cccc(F)c2)=NO1 (stereo not given),20.1%
8,c1ccc(-c2ccnc3nc(-n4cccc4)nn23)cc1,7.91%
9,CCSc1nc(C)nc2c1oc1ccccc12,97.9% (active)
10,CCN(CC)C(=O)CC(c1ccc2c(c1)OCO2)c1c(OC)cc(OC)c2c(-c3ccccc3)cc(=O)oc12 (stereo not given),9.26%
11,O=S(=O)(NCCSc1ccccn1)c1ccc(Cl)cc1,15.3%
12,Cc1ccc(-n2c(SCC(=O)Nc3ccc4c(c3)OCO4)nnc2-c2ccoc2C)cc1,79.8% (active)
13,Cn1c(=N)n(CC(O)c2ccccc2)c2ccccc21 (stereo not given),14.2%
14,O=C(O)c1cccc(NC(=O)c2cc(-c3cccc(Cl)c3)nc3ccccc23)c1,-25%
15,Cc1ccc(S(=O)(=O)N(C)CC(=O)NC2CCCC2)cc1,36.5%
16,O=C(O)CCC(=O)Nc1nc2ccc([N+](=O)[O-])cc2s1,-7.8%
17,CCOc1ccc(S(=O)(=O)n2ccnc2)c2ccccc12,4.14%
18,Cc1ccc(-c2cn3cc([N+](=O)[O-])ccc3n2)cc1,54.5%
19,CCCCN1Cc2c(nc3cc(-c4ccccc4)[nH]n3c2=O)C1=O,-7.2%
20,Cc1cccc(OCc2nnc(SCn3nnc4ccccc4c3=O)o2)c1,55.9%
21,Cn1c(C(=O)O)ccc1S(=O)(=O)N(Cc1ccccc1)Cc1ccccc1,2.64%
22,CCOC(=O)C1C(c2ccc(OC)c(OC)c2)c2c([nH][nH]c2=O)CC1(C)O (stereo not given),3.71%
23,Cc1oc(C(N)=O)cc1COc1ccc(C(N)=O)cc1,0.47%
24,CCn1nc(C)c(NC(=O)/C=C/c2ccc(OC)c(COc3ccc(Br)cc3)c2)c1C,86.6% (active)
25,Cc1cc(Nc2ccc(Cl)cc2)nc(N2CCOCC2)n1,0.58%

# From PubChem BioAssay AID2732 (Emory University Molecular Libraries Screening Center, 2010)
